Activity calls are given as the source filed them. Calls follow the shape of the dose curve; as a rule, active = well fitted inhibition curve with a large enough effect in the repeat runs (not every such curve was filed as active); inconclusive = weak or mixed curves; inactive = flat fitted curve, though single readings scatter.
target: Thyrotropin-releasing hormone receptor (Homo sapiens) (UniProt P34981); test: qHTS assay to identify small molecule antagonists of the thyrotropin-releasing hormone receptor (TRHR) signaling pathway (AID 1346877); settings: TRHR-HEK293, TRH-induced calcium fluorescence, antagonist mode; series mostly up to 51.3 µM
Text: National Center for Advancing Translational Sciences [NCATS]
NIH Chemical Genomics Center [NCGC]
U.S. Environmental Protection Agency [EPA]
National Institutes of Environmental Health Sciences [NIEHS]
National Toxicology Program [NTP]
U.S. Food and Drug Administration [FDA]
Thyrotropin-releasing hormone (TRH) receptor (TRHR) is a G-protein-coupled receptor which binds the tripeptide thyrotropin releasing hormone. TRHR is found in the brain and, when bound by TRH, acts (through phospholipase C) to increase intracellular inositol trisphosphate. It plays a crucial role in the anterior pituitary where it controls the synthesis and secretion of thyroid stimulating hormone and prolactin. The TRHR-Hek293 assay is a cell-based assay, and it has the potential to screen G protein-coupled receptors. A compound/drug can either activate (agonist) or suppress (antagonist) GPCRs that can be monitored by levels of intracellular calcium. In this assay, the Tox21 10K compound library was screened to identify potential TRHR antagonists.
Tox21 Assay Protocol Summary:
The TRHR-Hek293 cells were dispensed at 1500cells/4uL/well in 1536-well black-clear bottom plates using a Multidrop dispenser. After the assay plates were incubated at a 37 C/5% CO2 incubator for 18 hours, 4 uL of Dye-Loading Solution was added to each well. The plates were incubated at 37 C for 2 hours. For agonist mode, 23 nL of compounds dissolved in DMSO, positive controls or DMSO only was transferred to the assay plate by a pin tool. The fluorescence intensity in the plates was measured using FDSS 7000EX kinetic plate reader for 3 min at 1 sec intervals. For antagonist mode, 23 nL of compounds dissolved in DMSO, positive controls or DMSO only was transferred to the assay plate by a pin tool. After 5 min incubation at room temperature, 1 uL of TRH was added on the top of the cell/compound mixtures to achieve a final agonist concentration of 1 nM. The fluorescence intensity in the plates was measured using FDSS 7000EX kinetic plate reader for 3 min at 1 sec intervals. Each test compound was measured at 15 concentrations and in triplicates.

Chain of Thyrotropin-releasing hormone receptor (Homo sapiens) (P34981 whole entry, looked up): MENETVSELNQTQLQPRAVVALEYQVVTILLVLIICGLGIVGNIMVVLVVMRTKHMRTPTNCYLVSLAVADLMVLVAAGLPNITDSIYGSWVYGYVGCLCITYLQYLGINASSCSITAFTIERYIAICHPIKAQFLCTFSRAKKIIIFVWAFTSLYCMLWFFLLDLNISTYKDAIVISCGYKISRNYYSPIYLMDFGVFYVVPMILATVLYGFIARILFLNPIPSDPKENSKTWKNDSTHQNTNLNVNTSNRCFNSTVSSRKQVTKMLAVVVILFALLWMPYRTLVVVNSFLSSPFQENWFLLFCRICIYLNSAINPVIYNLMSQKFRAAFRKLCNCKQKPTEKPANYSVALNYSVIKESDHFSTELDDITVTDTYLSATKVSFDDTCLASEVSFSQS

SMILES | outcome
CC(C)(C)c1ccc(C=O)cc1 | inactive
CC1CCC(C(C)(C)S)C(=O)C1 (stereo not given) | inactive
CCS(=O)(=O)CCn1c([N+](=O)[O-])cnc1C | inactive
NS(=O)(=O)c1cc2c(cc1Cl)NC(CC1CCCC1)NS2(=O)=O (stereo not given) | inactive
CC(=O)OC[C@H]1O[C@@H](OC(C)=O)[C@H](OC(C)=O)[C@@H]1OC(C)=O | inactive
Nc1cc(S(=O)(=O)O)ccc1S(=O)(=O)O | inactive
CC(CC(=O)O)CC(C)(C)C (stereo not given) | inactive
CC(C)C(=O)Nc1cccc(C(F)(F)F)c1 | inactive
CCCCCC1CCCC(=O)O1 (stereo not given) | inactive
CC(C)=CC(C)(C)C | inactive
C=CC(C)(O)CC/C=C(\C)CC (stereo not given) | inactive
O=C(O)c1ccccc1C(=O)Nc1ccc(S(=O)(=O)Nc2nccs2)cc1 | inactive
c1ccccc1 | inactive
CCN(CCO)c1cccc(C)c1 | inactive
CCNC(=O)NCCCOc1cccc(CN2CCCCC2)c1 | inactive
CCC(=O)c1ccc(O)cc1 | inactive
Cc1ccc(S(=O)(=O)NC(=O)NC2CCCCCCC2)cc1 | inactive
COc1ccc(NS(=O)(=O)c2ccc(N)cc2)nn1 | inactive
CCOC(=O)C(=O)c1csc(NC=O)n1 | inactive
C[Si]1(C)N[Si](C)(C)N[Si](C)(C)N1 | inactive

SMILES | outcome
COc1cc([N+](=O)[O-])ccc1N | inactive
COc1ccc(N=Nc2cc(C)c(N=Nc3ccc(S(=O)(=O)O)cc3)cc2OC)cc1 | inactive
COc1ccc(OC)c(NC(=O)CC(C)=O)c1 | inactive
C=C(C)C(=O)OC1CC(C)CC(C)(C)C1 (stereo not given) | inactive
C=COCCOCCOC=C | inactive
CCCCC(CC)CNC(=O)CC(C)OC(=O)CCC(=O)O (stereo not given) | inactive
N#CCCOCCOCCC#N | inactive
F[Si-2](F)(F)(F)(F)F | inactive
SCCSCCS | inactive
O=C1NC2NC(=O)NC2N1 (stereo not given) | inactive
C[C@H](CCC(=O)NCC(=O)O)[C@H]1CC[C@H]2[C@@H]3[C@H](O)C[C@@H]4C[C@H](O)CC[C@]4(C)[C@H]3C[C@H](O)[C@]12C | inactive
FC(F)(F)c1ccc(Cl)cc1Cl | inactive
Cc1nc([N+](=O)[O-])cn1-c1ccc([N+](=O)[O-])cc1 | inactive
CCCCCC(=O)OCC | inactive
CCNC(=O)/C=C/c1cccc(Br)c1 | inactive
CCOC(=O)CC#N | inactive
Cc1ccc2c(c1)c1c3n2CCNC3CCC1 (stereo not given) | inactive
NC(=O)NC(=O)Cc1ccccc1 | inactive
CCCCC(CC)COC(=O)c1ccccc1 (stereo not given) | inactive
CCC(O)C(C)(C)C (stereo not given) | inactive

Reference: PubChem BioAssay (Tox21)
